# The source made the active and inactive calls. Rule for the calls: active = hit-call score of the fitted dose curve at least 0.9, where 1 is the maximum; inactive = score below 0.9.
# Read-out: Signal transducer and activator of transcription 3 (Homo sapiens) (UniProt P40763)
# Test: LTEA_HepaRG_STAT3: Life Technologies and Expression Analysis (LTEA) Assay for Signal transducer and activator of transcription (STAT3) using HepaRG (AID 2283529)
# Conditions: mRNA level, 48 h; actives raise or lower the signal
# How it was run: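 Differentiated HepaRG cells, serum-free induction medium, dosed 48 h in duplicate, 8 half-log concentrations from 100 uM in 0.5% DMSO. STAT3 mRNA by qRT-PCR, normalised to ACTB, GAPDH, POLR2A; bidirectional fit versus DMSO.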
# Sequence of Signal transducer and activator of transcription 3 (Homo sapiens) (P40763 whole entry, looked up): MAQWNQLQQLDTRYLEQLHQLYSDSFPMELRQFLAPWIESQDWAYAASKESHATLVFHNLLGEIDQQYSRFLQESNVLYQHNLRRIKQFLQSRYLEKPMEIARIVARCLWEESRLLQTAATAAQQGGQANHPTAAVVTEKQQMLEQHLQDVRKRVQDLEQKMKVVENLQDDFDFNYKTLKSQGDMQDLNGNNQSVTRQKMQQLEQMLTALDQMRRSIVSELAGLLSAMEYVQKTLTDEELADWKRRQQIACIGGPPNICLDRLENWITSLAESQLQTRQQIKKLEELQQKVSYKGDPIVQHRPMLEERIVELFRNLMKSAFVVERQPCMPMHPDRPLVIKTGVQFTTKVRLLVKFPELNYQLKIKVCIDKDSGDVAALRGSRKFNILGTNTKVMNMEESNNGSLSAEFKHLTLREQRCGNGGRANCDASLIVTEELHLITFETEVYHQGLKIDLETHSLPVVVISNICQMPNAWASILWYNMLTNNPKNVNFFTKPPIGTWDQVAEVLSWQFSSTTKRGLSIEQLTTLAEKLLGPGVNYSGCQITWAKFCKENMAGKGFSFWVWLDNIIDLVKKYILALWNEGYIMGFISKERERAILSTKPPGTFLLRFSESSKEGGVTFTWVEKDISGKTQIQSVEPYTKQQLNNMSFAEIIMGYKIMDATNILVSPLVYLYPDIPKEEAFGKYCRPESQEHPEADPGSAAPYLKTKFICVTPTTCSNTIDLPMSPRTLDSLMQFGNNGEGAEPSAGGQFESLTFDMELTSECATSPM
row,Compound,outcome
1,ClC(Cl)c1ccccc1,inactive
2,CC(C)(C)c1ccc(O)cc1,inactive
3,CCC(C)(C)c1ccc(O)cc1,inactive
4,c1ccc2c(c1)Nc1ccccc1S2,inactive
5,CCNc1nc(Cl)nc(NC(C)(C)C)n1,inactive
6,Nc1cc2c3c(c1)C(c1ccccc1)=N[C@@H](NC(=O)c1cccnc1)C(=O)N3CC2,inactive
7,ClC(Cl)(Cl)c1ccccc1,inactive
8,O=[N+]([O-])c1ccccc1,inactive
9,CCOP(=S)(Oc1ccc([N+](=O)[O-])cc1)c1ccccc1 (centres undefined),inactive
10,CCCCN(CCCC)SN(C)C(=O)Oc1cccc2c1OC(C)(C)C2,inactive
11,c1nc[nH]n1,inactive
12,CN(C)C(=O)Cl,inactive
13,CCN(CC)c1ccccc1,inactive
14,Nc1ccc(Cl)cc1,inactive
15,CCCCCCCc1ccc(O)cc1,inactive
16,Cc1ccc(O)cc1C,inactive
17,c1cc2c3c(cccc3c1)CC2,inactive
18,CCC1(c2ccccc2)C(=O)N=C(O)NC1=O (centres undefined),inactive
19,O=P1(N(CCCl)CCCl)NCCCO1 (centres undefined),inactive
20,[N-]=[N+]=[N-],inactive
21,Cc1ccc(N)cc1N,inactive
22,CCOC(=O)c1ccccc1C(=O)OCC,inactive

# Read-out: solute carrier (SLCO1B1), SLCO1B1 (gene 10599)
# Test: LTEA_HepaRG_SLCO1B1: Life Technologies and Expression Analysis (LTEA) Assay for solute carrier (SLCO1B1) using HepaRG (AID 2283530)
# Conditions: mRNA level, 48 h; actives raise or lower the signal
# How it was run: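 SLCO1B1 transcript levels were quantified by TaqMan qRT-PCR using three housekeeping genes for normalization. This followed 48 h chemical exposure (100 uM top, half-log, 8 points, 0.5% DMSO) of HepaRG liver cells, with gain or loss fitted relative to DMSO.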
row,Compound,outcome
1,ClC(Cl)c1ccccc1,inactive
2,CC(C)(C)c1ccc(O)cc1,inactive
3,CCC(C)(C)c1ccc(O)cc1,inactive
4,c1ccc2c(c1)Nc1ccccc1S2,inactive
5,CCNc1nc(Cl)nc(NC(C)(C)C)n1,inactive
6,Nc1cc2c3c(c1)C(c1ccccc1)=N[C@@H](NC(=O)c1cccnc1)C(=O)N3CC2,inactive
7,ClC(Cl)(Cl)c1ccccc1,inactive
8,O=[N+]([O-])c1ccccc1,inactive
9,CCCCN(CCCC)SN(C)C(=O)Oc1cccc2c1OC(C)(C)C2,inactive
10,c1nc[nH]n1,inactive
11,CN(C)C(=O)Cl,inactive
12,CCN(CC)c1ccccc1,inactive
13,Nc1ccc(Cl)cc1,inactive
14,CCCCCCCc1ccc(O)cc1,inactive
15,Cc1ccc(O)cc1C,inactive
16,c1cc2c3c(cccc3c1)CC2,inactive
17,CCC1(c2ccccc2)C(=O)N=C(O)NC1=O (centres undefined),inactive
18,O=P1(N(CCCl)CCCl)NCCCO1 (centres undefined),inactive
19,[N-]=[N+]=[N-],inactive
20,Cc1ccc(N)cc1N,inactive
21,CCOC(=O)c1ccccc1C(=O)OCC,inactive

# Read-out: sulfotransferase 2A1 (SULT2A1), SULT2A1 (gene 6822)
# Test: LTEA_HepaRG_SULT2A1: Life Technologies and Expression Analysis (LTEA) Assay for sulfotransferase 2A1 (SULT2A1) using HepaRG (AID 2283531)
# Conditions: mRNA level, 48 h; actives raise or lower the signal
# How it was run: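 Expression change of SULT2A1, by qRT-PCR with three housekeeping-gene normalization, was scored bidirectionally versus DMSO. Cells: differentiated HepaRG, dosed in duplicate for 48 h across 8 points, highest 100 µM, half-log dilution, 0.5% DMSO.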
row,Compound,outcome
1,ClC(Cl)c1ccccc1,inactive
2,CC(C)(C)c1ccc(O)cc1,inactive
3,CCC(C)(C)c1ccc(O)cc1,inactive
4,c1ccc2c(c1)Nc1ccccc1S2,inactive
5,CCNc1nc(Cl)nc(NC(C)(C)C)n1,inactive
6,Nc1cc2c3c(c1)C(c1ccccc1)=N[C@@H](NC(=O)c1cccnc1)C(=O)N3CC2,inactive
7,ClC(Cl)(Cl)c1ccccc1,inactive
8,O=[N+]([O-])c1ccccc1,inactive
9,CCOP(=S)(Oc1ccc([N+](=O)[O-])cc1)c1ccccc1 (centres undefined),inactive
10,CCCCN(CCCC)SN(C)C(=O)Oc1cccc2c1OC(C)(C)C2,inactive
11,c1nc[nH]n1,inactive
12,CN(C)C(=O)Cl,inactive
13,CCN(CC)c1ccccc1,inactive
14,Nc1ccc(Cl)cc1,inactive
15,CCCCCCCc1ccc(O)cc1,inactive
16,Cc1ccc(O)cc1C,inactive
17,c1cc2c3c(cccc3c1)CC2,inactive
18,CCC1(c2ccccc2)C(=O)N=C(O)NC1=O (centres undefined),inactive
19,O=P1(N(CCCl)CCCl)NCCCO1 (centres undefined),inactive
20,[N-]=[N+]=[N-],inactive
21,Cc1ccc(N)cc1N,inactive
22,CCOC(=O)c1ccccc1C(=O)OCC,inactive

# Read-out: Transforming Growth Factor (TGFA), TGFA (gene 7039)
# Test: LTEA_HepaRG_TGFA: Life Technologies and Expression Analysis (LTEA) Assay for Transforming Growth Factor (TGFA) using HepaRG (AID 2283532)
# Conditions: mRNA level, 48 h; actives raise or lower the signal
# How it was run: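 Differentiated HepaRG cells exposed 48 hours in serum-free induction medium, 0.5% DMSO vehicle, 8-point half-log series from 100 uM, in duplicate. TGFA mRNA by TaqMan qRT-PCR, normalised to ACTB, GAPDH, POLR2A; bidirectional fit versus DMSO.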
Compound,outcome,AC50
ClC(Cl)c1ccccc1,inactive,
CC(C)(C)c1ccc(O)cc1,inactive,
CCC(C)(C)c1ccc(O)cc1,inactive,
c1ccc2c(c1)Nc1ccccc1S2,inactive,
CCNc1nc(Cl)nc(NC(C)(C)C)n1,inactive,
Nc1cc2c3c(c1)C(c1ccccc1)=N[C@@H](NC(=O)c1cccnc1)C(=O)N3CC2,inactive,
ClC(Cl)(Cl)c1ccccc1,inactive,
O=[N+]([O-])c1ccccc1,inactive,
CCOP(=S)(Oc1ccc([N+](=O)[O-])cc1)c1ccccc1 (centres undefined),inactive,
CCCCN(CCCC)SN(C)C(=O)Oc1cccc2c1OC(C)(C)C2,inactive,
c1nc[nH]n1,,0.0948 µM (active)
CN(C)C(=O)Cl,inactive,
CCN(CC)c1ccccc1,inactive,
Nc1ccc(Cl)cc1,inactive,
CCCCCCCc1ccc(O)cc1,inactive,
Cc1ccc(O)cc1C,inactive,
c1cc2c3c(cccc3c1)CC2,inactive,
CCC1(c2ccccc2)C(=O)N=C(O)NC1=O (centres undefined),inactive,
O=P1(N(CCCl)CCCl)NCCCO1 (centres undefined),inactive,
[N-]=[N+]=[N-],,94.4 µM (active)
Cc1ccc(N)cc1N,inactive,
CCOC(=O)c1ccccc1C(=O)OCC,inactive,

# Read-out: Transforming Growth Factor (TGFB1), TGFB1 (gene 7040)
# Test: LTEA_HepaRG_TGFB1: Life Technologies and Expression Analysis (LTEA) Assay for Transforming Growth Factor (TGFB1) Transporter using HepaRG (AID 2283533)
# Conditions: mRNA level, 48 h; actives raise or lower the signal
# How it was run: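 TGFB1 transcript measured by qRT-PCR with normalisation to three housekeeping genes (ACTB, GAPDH, POLR2A); human HepaRG line treated in duplicate for 48 hr with an 8-point series topping at 100 uM, 0.5% DMSO vehicle, bidirectionally fitted.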
Compound,outcome,AC50
ClC(Cl)c1ccccc1,inactive,
CC(C)(C)c1ccc(O)cc1,inactive,
CCC(C)(C)c1ccc(O)cc1,inactive,
c1ccc2c(c1)Nc1ccccc1S2,inactive,
CCNc1nc(Cl)nc(NC(C)(C)C)n1,inactive,
Nc1cc2c3c(c1)C(c1ccccc1)=N[C@@H](NC(=O)c1cccnc1)C(=O)N3CC2,inactive,
ClC(Cl)(Cl)c1ccccc1,inactive,
O=[N+]([O-])c1ccccc1,inactive,
CCOP(=S)(Oc1ccc([N+](=O)[O-])cc1)c1ccccc1 (centres undefined),inactive,
CCCCN(CCCC)SN(C)C(=O)Oc1cccc2c1OC(C)(C)C2,inactive,
c1nc[nH]n1,,12.4 µM (active)
CN(C)C(=O)Cl,inactive,
CCN(CC)c1ccccc1,inactive,
Nc1ccc(Cl)cc1,inactive,
CCCCCCCc1ccc(O)cc1,inactive,
Cc1ccc(O)cc1C,inactive,
c1cc2c3c(cccc3c1)CC2,inactive,
CCC1(c2ccccc2)C(=O)N=C(O)NC1=O (centres undefined),inactive,
O=P1(N(CCCl)CCCl)NCCCO1 (centres undefined),inactive,
[N-]=[N+]=[N-],inactive,
Cc1ccc(N)cc1N,inactive,
CCOC(=O)c1ccccc1C(=O)OCC,inactive,

# From PubChem BioAssay (EPA / NIEHS)
